Test results: PubChem BioAssay (EPA / NIEHS)
Calls of active or inactive are those of the source. The calls were made as follows: active = hit-call score of the fitted dose curve at least 0.9, where 1 is the maximum; inactive = score below 0.9.

What was measured:
[1] = APR_HepG2_NuclearSize_72hr: Apredica 72-hour HepG2 Assay for Nuclear Size (AID 2282925); conditions: high-content imaging, actives raise or lower the signal
Method in brief: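 HepG2 cells dosed 72 h at 0.39–200 uM (10 concentrations, duplicate) in 0.5% v/v DMSO final. Fixed, Hoechst 33342-stained nuclei imaged; nuclear diameter measured by automated image analysis. Bidirectional fit versus DMSO.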

[2] = ATG_CRE_CIS: Attagene CIS-FACTORIAL HepG2 Assay for human cAMP Responsive Element (CRE) binding protein 3 (AID 2282926); conditions: HepG2 CRE cis-reporter, Attagene multiplexed mRNA; actives raise or lower the signal
Method in brief: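 HepG2 cells transiently transfected with cis-element-driven multiple reporter transcription units; CRE reporter mRNA measured 24 h after dosing by RT-PCR, 6-FAM labelling, HpaI digestion and capillary electrophoresis. Bidirectional fit versus DMSO baseline.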

[3] = target: CCAAT/enhancer-binding protein beta (Homo sapiens) (UniProt P17676); test: ATG_C_EBP_CIS: Attagene CIS-FACTORIAL HepG2 Assay for human CCAAT/Enhancer Binding Protein (C/EBP) beta (AID 2282927); conditions: HepG2 Attagene cis-factorial transcription factor reporter; actives raise or lower the signal
Chain of CCAAT/enhancer-binding protein beta (Homo sapiens) (P17676 whole entry, looked up): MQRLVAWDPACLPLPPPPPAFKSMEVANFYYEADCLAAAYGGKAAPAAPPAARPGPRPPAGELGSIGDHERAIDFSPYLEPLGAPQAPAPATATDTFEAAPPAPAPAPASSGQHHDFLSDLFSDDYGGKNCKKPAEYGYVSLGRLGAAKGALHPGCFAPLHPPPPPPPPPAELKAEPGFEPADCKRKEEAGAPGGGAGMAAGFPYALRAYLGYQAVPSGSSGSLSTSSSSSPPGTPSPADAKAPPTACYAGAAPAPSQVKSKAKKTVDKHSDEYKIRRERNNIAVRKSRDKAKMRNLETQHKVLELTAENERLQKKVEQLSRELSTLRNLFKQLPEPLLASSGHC
Method in brief: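 HepG2, transient MRTU transfection, 24 h treatment. RT-PCR plus CE fluorescence; DMSO negative control, bidirectional fit.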

[4] = ATG_CMV_CIS: Attagene CIS-FACTORIAL HepG2 Assay for human CMV (Internal Marker) (AID 2282928); conditions: HepG2 CMV promoter reporter, transcription factor profiling; actives raise or lower the signal;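 also: endpoint acts as a background internal control marker rather than a target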
Method in brief: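 Endogenous transcription factor activity read in HepG2 via transfected cis-promoter reporter units. After 24 h dosing, reporter mRNA measured by RT-PCR/capillary electrophoresis; gain or loss of signal fit relative to DMSO.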

[5] = ATG_DR4_LXR_CIS: Attagene CIS-FACTORIAL HepG2 Assay for human Liver X Receptor (LXR), DR4 submotif (AID 2282929); conditions: HepG2 Attagene DR4 cis-reporter, mRNA transcription; actives raise or lower the signal
Method in brief: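 Measures endogenous transcription factor activity via a DR4-driven reporter transcript in human HepG2 cells. Compounds incubated 24 h; mRNA quantified by RT-PCR and capillary electrophoresis, analysed as gain or loss of signal versus DMSO.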

[6] = target: Aryl hydrocarbon receptor (Homo sapiens) (UniProt P35869); test: ATG_Ahr_CIS: Attagene CIS-FACTORIAL HepG2 Assay for human Aryl Hydrocarbon Receptor (Ahr) (AID 2282930); conditions: HepG2 AhR cis-factorial reporter transcription; actives raise or lower the signal
Chain of Aryl hydrocarbon receptor (Homo sapiens) (P35869 whole entry, looked up): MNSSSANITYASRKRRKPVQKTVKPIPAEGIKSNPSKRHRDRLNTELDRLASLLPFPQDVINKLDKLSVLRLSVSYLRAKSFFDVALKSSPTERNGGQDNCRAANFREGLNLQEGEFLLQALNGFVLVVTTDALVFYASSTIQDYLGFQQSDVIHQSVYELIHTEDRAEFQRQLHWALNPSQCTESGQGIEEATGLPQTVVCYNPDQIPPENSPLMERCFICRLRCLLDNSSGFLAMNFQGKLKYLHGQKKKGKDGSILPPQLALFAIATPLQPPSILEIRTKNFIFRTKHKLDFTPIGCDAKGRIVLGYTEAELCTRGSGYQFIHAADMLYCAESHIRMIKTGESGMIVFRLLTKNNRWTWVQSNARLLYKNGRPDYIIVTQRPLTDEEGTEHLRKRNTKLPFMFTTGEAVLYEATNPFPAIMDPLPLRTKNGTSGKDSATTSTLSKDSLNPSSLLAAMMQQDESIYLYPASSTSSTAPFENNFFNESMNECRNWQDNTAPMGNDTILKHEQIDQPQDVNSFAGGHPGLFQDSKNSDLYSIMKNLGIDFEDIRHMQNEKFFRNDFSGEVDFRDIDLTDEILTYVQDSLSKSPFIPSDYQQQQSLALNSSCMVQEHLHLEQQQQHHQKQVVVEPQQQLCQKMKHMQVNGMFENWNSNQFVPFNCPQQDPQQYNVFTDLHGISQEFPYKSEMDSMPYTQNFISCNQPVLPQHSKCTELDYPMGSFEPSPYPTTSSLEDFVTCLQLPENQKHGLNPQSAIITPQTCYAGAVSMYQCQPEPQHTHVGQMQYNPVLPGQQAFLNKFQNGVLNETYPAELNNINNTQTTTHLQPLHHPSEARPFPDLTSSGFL
Method in brief: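 Endogenous factor activity is tracked through cis-promoter reporter units transfected into HepG2 cells. Transcript levels at 24 h are read by fluorescent RT-PCR and capillary electrophoresis, with activity in either direction scored relative to DMSO.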

[7] = ATG_AP_1_CIS: Attagene CIS-FACTORIAL HepG2 Assay for human Activator Protein 1 (AP-1) (AID 2282931); conditions: HepG2 Attagene cis-factorial AP-1 reporter mRNA; actives raise or lower the signal
Method in brief: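 Bidirectional concentration-response fitting against DMSO controls. Underlying signal: reporter mRNA from cis-promoter constructs in transiently transfected HepG2, measured after 24 h by RT-PCR and capillary electrophoresis.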

[8] = ATG_AP_2_CIS: Attagene CIS-FACTORIAL HepG2 Assay for human Activator Protein 2 (AP-2) (AID 2282932); conditions: HepG2 AP-2 cis-reporter, Attagene transcription factor profiling; actives raise or lower the signal
Method in brief: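 Multiplexed mRNA reporter assay in HepG2: cis-regulated units report endogenous factor activity after 24 h treatment. Fluorescence from capillary electrophoresis of RT-PCR products gives the signal, with DMSO as baseline.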

[9] = ATG_BRE_CIS: Attagene CIS-FACTORIAL HepG2 Assay for human Bone Morphogenetic Protein (BMP) Response Element (BRE) (AID 2282933); conditions: HepG2 BMP response element reporter, Attagene transcription factor profiling; actives raise or lower the signal
Method in brief: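 Endogenous transcription factor activity read in transiently transfected HepG2 cells after 24 h chemical exposure. Bidirectional curve fitting against DMSO; readout is reporter transcript level by RT-PCR with capillary electrophoresis of labelled products.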

[10] = target: Retinoic acid receptor alpha (Homo sapiens) (UniProt P10276); test: ATG_DR5_RAR_CIS: Attagene CIS-FACTORIAL HepG2 Assay for human Retinoic Acid Receptor Alpha (RARE), DR5 submotif (AID 2282934); conditions: HepG2 Attagene cis-factorial RARE DR5 reporter, mRNA; actives raise or lower the signal;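 as to AC50: reporter responds to endogenous RAR alpha beta and gamma in HepG2 not RARA alone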
Chain of Retinoic acid receptor alpha (Homo sapiens) (P10276 whole entry, looked up): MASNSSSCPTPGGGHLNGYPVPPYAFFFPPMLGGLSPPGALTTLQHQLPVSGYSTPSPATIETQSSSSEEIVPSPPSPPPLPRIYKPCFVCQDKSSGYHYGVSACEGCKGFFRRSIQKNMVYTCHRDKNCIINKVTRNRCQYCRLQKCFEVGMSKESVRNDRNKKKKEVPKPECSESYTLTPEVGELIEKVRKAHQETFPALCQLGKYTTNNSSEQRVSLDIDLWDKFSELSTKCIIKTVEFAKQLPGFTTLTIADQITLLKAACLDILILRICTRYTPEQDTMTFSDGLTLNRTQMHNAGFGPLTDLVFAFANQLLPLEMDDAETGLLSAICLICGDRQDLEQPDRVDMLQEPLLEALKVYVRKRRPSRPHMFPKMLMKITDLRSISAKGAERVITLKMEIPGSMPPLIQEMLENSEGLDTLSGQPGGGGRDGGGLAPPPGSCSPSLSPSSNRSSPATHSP
Method in brief: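 After 24 h of chemical exposure, transiently transfected HepG2 cells were lysed for total RNA; the DR5-regulated reporter transcript was quantified via RT-PCR and capillary electrophoresis, with activity fitted bidirectionally against DMSO.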

Measured: AC50

Cc1ncc([C@@H](CCCCCCc2ccc3c(n2)NCCC3)CC(=O)O)cn1
active: [1] 0.0398 µM | [7] 0.0172 µM
not listed: [10]
inactive: all other assays above

O=S1(=O)CCCO1
not listed: [10]
inactive: all other assays above

O=C(O)c1ccc2c(c1)nc(C(=O)NC1CCN(C3CC3)CC1)n2Cc1cc(-c2ccc(Cl)s2)on1
not listed: [10]
inactive: all other assays above

O=C(O)c1cccc(C[C@@H]2COc3ccc(OCc4nc5cc(F)ccc5s4)cc3[C@@H]2O)c1
active: [5] 100 µM | [7] 158 µM | [8] 167 µM
not listed: [10]
inactive: all other assays above

C[C@@H](Oc1ccc(CNC(=O)c2cccnc2Oc2ccc3c(c2)OCO3)c(F)c1)C(=O)O
not listed: [10]
inactive: all other assays above

CCCOc1ccc(S(=O)(=O)N2CCN(CC)CC2)cc1-c1nc2c(CC)n(Cc3ccccn3)nc2c(=O)[nH]1
active: [5] 150 µM
inactive: all other assays above

C[C@]12C=CC(=O)C=C1CC[C@H]1[C@@H]3C[C@@H](O)[C@](O)(C(=O)CO)[C@@]3(C)C[C@H](O)[C@@]12F
not listed: [10]
inactive: all other assays above

c1ccc(C(O[C@@H]2CCCN(CCc3ccc4c(c3)OCO4)C2)c2ccccc2)cc1
active: [4] 50.8 µM | [5] 47.4 µM | [6] 18.1 µM | [7] 52.1 µM | [9] 33 µM
inactive: [1] | [2] | [3] | [8]

CC(=O)c1ccccc1
not listed: [10]
inactive: all other assays above

CCCCCCCCCCCCCCO
inactive: [1] | [2] | [7]
active: [3] 74.3 µM | [4] 29.4 µM | [5] 78 µM | [6] 114 µM | [8] 166 µM | [9] 166 µM

NC(=O)NN=Cc1ccc([N+](=O)[O-])o1
active: [4] 17.2 µM | [7] 64.4 µM
not listed: [10]
inactive: all other assays above

COS(C)(=O)=O
active: [6] 22.1 µM
not listed: [10]
inactive: all other assays above

OC(CCl)CCl
not listed: [10]
inactive: all other assays above

c1ccc2ncccc2c1
active: [6] 41.9 µM
not listed: [10]
inactive: all other assays above

CCc1cccc(CC)c1N
not listed: [10]
inactive: all other assays above

CCc1ccc(O)c(C(C)(C)C)c1
active: [4] 43 µM | [7] 43.7 µM
not listed: [10]
inactive: all other assays above

CCCCN1C(=O)[C@@H]([C@H](O)C2CCCCC2)NC(=O)C12CCN(Cc1ccc(Oc3ccc(C(=O)O)cc3)cc1)CC2
active: [3] 32.9 µM | [5] 71.5 µM
not listed: [10]
inactive: all other assays above

CCCCCCCCCCCCCCCCOS(=O)(=O)O
active: [5] 24.5 µM | [7] 28.5 µM
not listed: [10]
inactive: all other assays above

C=CN1CCCC1=O
not listed: [10]
inactive: all other assays above

CC[C@H](C)C(=O)O[C@H]1C[C@H](O)C=C2C=C[C@H](C)[C@H](CC[C@@H](O)C[C@@H](O)CC(=O)O)[C@H]21
active: [6] 68.4 µM
inactive: all other assays above

CCCCCCCCCC
not listed: [10]
inactive: all other assays above

Cn1c(=O)c2[nH]cnc2n(C)c1=O
not listed: [10]
inactive: all other assays above

CC1(C)C(=O)N(Cl)C(=O)N1Cl
not listed: [10]
inactive: all other assays above

CCn1nc(C)c2c1C(=O)NCC(c1ccc(O)cc1)=N2
not listed: [10]
inactive: all other assays above

COc1cc(C(C)C)c2c(c1)S(=O)(=O)N(COc1cc(=O)n3cccc(OCCN4CCCCC4)c3n1)C2=O
active: [2] 3.96 µM | [3] 3.74 µM | [4] 2.2 µM | [5] 0.643 µM | [7] 2.24 µM | [10] 0.812 µM
inactive: [1] | [6] | [8] | [9]

NNC(=O)c1ccncc1
not listed: [10]
inactive: all other assays above

OC(Cn1cncn1)(Cn1cncn1)c1ccc(F)cc1F
not listed: [10]
inactive: all other assays above

O=C(O)[C@H](O)[C@@H](O)C(=O)O
not listed: [10]
inactive: all other assays above

Nc1ccn([C@@H]2O[C@H](CO)[C@@H](O)[C@@H]2O)c(=O)n1
active: [1] 0.0394 µM
inactive: all other assays above

Cc1nccn1-c1ccc(Sc2cccc(C3(C(N)=O)CCOCC3)c2)cc1
active: [2] 1.67 µM | [3] 1.94 µM | [4] 0.93 µM | [8] 8.08 µM | [10] 1.83 µM
inactive: all other assays above

CNC(C)=O
inactive: all assays above

CCCCCCOC(=O)CC(CC(=O)OCCCCCC)(OC(=O)CCC)C(=O)OCCCCCC
inactive: all assays above

O=C(O)c1cccc(C(=O)O)c1
inactive: all assays above

COCc1nnc(-c2ccc[n+]([O-])c2)n1-c1c(Cl)c(Cl)cc2[nH]c(=O)c(=O)[nH]c12
inactive: all assays above

OCc1ccccc1
inactive: all assays above

Cc1ccc(S(=O)(=O)NC(=O)NN2CCCCCC2)cc1
inactive: all assays above

c1ccc2cc3ccccc3cc2c1
inactive: all assays above

COc1cc2c(c(OC)c1OC)-c1ccc(OC)c(=O)cc1[C@@H](NC(C)=O)CC2
active: [4] 0.0703 µM | [7] 0.123 µM | [8] 61.1 µM | [9] 4.6 µM
inactive: all other assays above

OC[C@H]1O[C@@H]2O[C@H]3[C@H](O)[C@@H](O)[C@@H](O[C@H]4[C@H](O)[C@@H](O)[C@@H](O[C@H]5[C@H](O)[C@@H](O)[C@@H](O[C@H]6[C@H](O)[C@@H](O)[C@@H](O[C@H]7[C@H](O)[C@@H](O)[C@@H](O[C@H]1[C@H](O)[C@H]2O)O[C@@H]7CO)O[C@@H]6CO)O[C@@H]5CO)O[C@@H]4CO)O[C@@H]3CO
active: [6] 33.5 µM
inactive: all other assays above

NC(=O)N(O)[C@@H]1COc2cc(OCc3ccccc3)ccc21
active: [10] 0.406 µM
inactive: all other assays above

C=CCc1cc(S(=O)(=O)c2ccc(O)c(CC=C)c2)ccc1O
active: [1] 79.1 µM | [4] 27.9 µM | [5] 20.4 µM | [7] 23.2 µM | [9] 22.1 µM
inactive: all other assays above

CCOC(N)=O
not listed: [6] | [10]
inactive: all other assays above
